Pf growth 48h = inhibits P. falciparum growth in the first generation, 48 h | hit rate 5.9% among 310,000 | P. falciparum luciferase growth in erythrocytes, 48 h | AID 504832 | Potency, µM (series often up to 28.7 µM), actives largely listed as inhibitors
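A one-generation exposure of luciferase-tagged malaria parasites in RPMI 1640/Albumax erythrocyte culture, 37 C and 5% CO2. Inhibition is inferred from decreased luminescence after adding detection reagent.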
Pf growth 96h = P. falciparum growth inhibition at 96 hours; P. falciparum luciferase reporter growth, 96 h; hit rate 6.9% among 320,000; Potency, µM (series often up to 28.7 µM), most hits filed as inhibitors; AID 504834
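Two-generation exposure (96 h) targets delayed-death phenotype. Reporter parasites carrying integrated firefly luciferase, in red cells at 2% hematocrit and 0.05% parasitemia final, kept at 37 C, 5% CO2; luminescence loss indicates inhibition.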
Shiga toxin inh = inhibitors of Shiga toxin in Vero cells; AID 2315; hit rate 9.2% among 290,000; Vero cells, Shiga toxin protein synthesis inhibition reporter; inhibition, % at 38.7 µM; in the data active means inhibition mostly above about 28%, no sharp cut-off; inactive means mostly below about 43%
CHX counter = counter-screen hit for Shiga toxin inhibitors, cycloheximide; cell reporter, cycloheximide protein synthesis inhibition counterscreen; max response, %; hit rate 12% among 300,000; in the data active means max response mostly above about 13%, no sharp cut-off; inactive means mostly below about 14%; further: read at 38.3 µM for the half of the compounds with a filed dose
NS1 inh = inhibitors of influenza NS1 protein function | Potency, µM (top dose mostly 46.1 µM) | hit rate 0.4% among 270,000; calls by dose curve; further: actives are rising curves; nearly all actives have a fitted effect of over 50% in size
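S. cerevisiae expressing influenza A NS1, grown in glucose, washed, then diluted 1:100 into pH 6.0 -URA galactose medium with 23 nl compound. Growth recovery read as OD600; NS1-free strain serves as control.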
Of the large screens only hits and unclear results are named; the others gave an inactive call. The list is not random: actives were taken first. Their share in the collection is about 21%. Unless noted, the call rests on the fitted dose curve; in most records, active means well fitted inhibition curve with a large enough effect; inconclusive means small, poorly fitted or top-dose-only effect, or another doubt; inactive means no such curve, though single readings can be large or run the other way.

Cc1ccc(C(=O)N/C(=C\c2cccs2)C(=O)NCCCn2ccnc2)cc1C	none
COc1ccc(C2C(=O)c3ccccc3C2=O)cc1OC	Pf growth 96h inconclusive (no result: NS1 inh)
COc1ccc2[nH]c(C)c(-c3csc(N)n3)c2c1	NS1 inh inconclusive
c1ccc2sc(SN3CCOCC3)nc2c1	none
O=C(Nc1ccc(-c2cscn2)cc1)C1CCCN(Cc2ccccc2)C1 (stereo not given)	Pf growth 48h inconclusive, Pf growth 96h inconclusive, CHX counter 24
Cc1c(C)c(C)c(CN2CCCC2)c(C)c1C	none
CN(C)S(=O)(=O)c1ccc(NC(=O)N2CCN(c3cccc(C(F)(F)F)c3)CC2)cc1	Pf growth 48h 11.7µM, Pf growth 96h 11.7µM
COc1cc2cc(C(C)(C)O)oc(=O)c2cc1OC	none (no result: Shiga toxin inh, CHX counter, NS1 inh)
O=C(O)CC1(CC(=O)NCc2ccc(Cl)cc2)CCCCC1	none
O=C(CCNS(=O)(=O)c1ccccc1)N1CCCCCC1	Pf growth 96h inconclusive, CHX counter 32.2
COc1ccccc1OCC(=O)N1CCCC(Nc2ccc(C)c(C)c2)C1 (stereo not given)	none
C=CCNCCOCCOc1ccccc1-c1ccccc1	Pf growth 48h inconclusive, Shiga toxin inh 97, CHX counter 20
CCCc1cc(C(=O)NCC(C)C)no1	Shiga toxin inh 117, CHX counter 33 (no result: Pf growth 48h)
O=c1[nH]c2c(s1)C(c1ccco1)C1C3CCC(C3)C1S2 (stereo not given)	Pf growth 96h inconclusive (no result: Pf growth 48h)
CCCn1c(N)c(C(=O)CSc2nc3ccccc3s2)c(=O)[nH]c1=O	Pf growth 48h inconclusive, Pf growth 96h inconclusive, Shiga toxin inh 61 (no result: NS1 inh)
CC(CC(=O)NNC(=O)c1cccc(Cl)c1)c1ccccc1 (stereo not given)	none
O=C(c1ccc(Cl)c([N+](=O)[O-])c1)N1CCCc2ccccc21	Pf growth 96h inconclusive, Shiga toxin inh 39, CHX counter 34
Cc1cc(C(F)(F)F)nn1CC(=O)NCc1ccco1	Pf growth 96h 1.5µM
CCOC(=O)c1ccccc1NC(=O)Cn1cnc2c(oc3ccccc32)c1=O	Shiga toxin inh 56, CHX counter 30
COc1cc(/C=N/NC(=O)c2ccoc2C)cc(OC)c1O	Pf growth 96h 2.6µM, Shiga toxin inh 83, CHX counter 47
O=C(c1cc([N+](=O)[O-])ccc1Cl)N1c2ccccc2Sc2ccccc21	Pf growth 48h 7.4µM, Pf growth 96h 2.1µM
CCC(=O)c1ccc(OCC(=O)Nc2nn3cnnc3s2)cc1	none (no result: Pf growth 96h)
COc1cc(CNCc2cccnc2)ccc1OCC(=O)NC1CCCCC1	none (no result: NS1 inh)
Cc1ccc(S(=O)(=O)N2CCCCC2CCNC(=O)C(=O)Nc2ccccc2F)cc1 (stereo not given)	Pf growth 48h inconclusive (no result: Shiga toxin inh, CHX counter, NS1 inh)
C=CCn1c(=NC(=O)C2COc3ccccc3O2)sc2cccc(OC)c21 (stereo not given)	Pf growth 48h 7.4µM, Pf growth 96h 1.2µM
COc1cc(/C=C2\C(=O)N(c3ccccc3)N=C2C)ccc1Oc1ccc([N+](=O)[O-])cc1[N+](=O)[O-]	Pf growth 96h 10.4µM
C/C(=N\Nc1ccc(C(=O)O)cc1)c1ccc(-n2ccnc2)cc1	Shiga toxin inh 88, CHX counter 74 (no result: NS1 inh)
CN(C)c1ccc(/C=C2/C(=N\O)C3CCN2CC3)cc1	Shiga toxin inh 89, CHX counter 41
COc1cc2c(cc1OC)-c1c(OC)c(OC)cc3ccnc(c13)C2=O	Pf growth 48h inconclusive, Pf growth 96h inconclusive
COc1ccccc1C(=O)Nc1nsc(-c2ccccc2)n1	Shiga toxin inh 79, CHX counter 49
CCCNC(=O)c1nnsc1S(=O)(=O)c1ccc(Cl)cc1	CHX counter 27 (no result: NS1 inh)
CCOC(=O)C(CCc1ccccc1)NC1CCc2ccccc2N(CC(=O)O)C1=O (stereo not given)	Pf growth 48h 9.5µM, Pf growth 96h 12µM (no result: NS1 inh)
C/C(=N/NC(=O)c1ccccn1)c1c[nH]c2ccccc12	Shiga toxin inh 92, CHX counter 56
Cc1nn(C)cc1CNC(=O)Nc1ccc(Br)cc1Cl	Pf growth 48h inconclusive, Pf growth 96h inconclusive
COc1cc(C2NC(=O)NC(c3ccccc3)=C2C(C)=O)c(Cl)cc1OCC(=O)O (stereo not given)	none (no result: NS1 inh)
Cc1cccc(C(=O)c2c(N)sc3c2CCCC3)c1	Pf growth 48h inconclusive, Pf growth 96h 14.7µM
CCc1ccc(C(=O)COC(=O)c2cccc(N3C(=O)c4c(C)nc5ccccc5c4C3=O)c2)cc1	Pf growth 96h inconclusive, Shiga toxin inh 103, CHX counter 56
CCSc1ccccc1C(=O)Nc1nc2ccccc2c(=O)[nH]1	none
C[C@]12C(=O)N(c3ccc(Br)cc3)C(=O)N1[C@@H]1c3ccccc3OC[C@@H]1[C@H]2c1ccccc1	Pf growth 48h inconclusive, Pf growth 96h inconclusive, NS1 inh inconclusive
O=C(NCc1cccnc1)c1nc(-c2ccccc2)n(-c2ccccc2)n1	Pf growth 96h 3.29µM
Cc1ncsc1C(=O)NCc1ccc(N2CCCC2=O)cc1	Pf growth 96h 4.7µM (no result: Pf growth 48h)
CCCCC(=O)N/C(N)=N/c1nc2ccccc2o1	Shiga toxin inh 35.8, CHX counter 42.9
Cc1ccc(N(CC(=O)NCc2ccccc2)C(=O)CCC(=O)Nc2ccccn2)cc1	none
O=C(NN1C(=O)C2C3C=CC(C3)C2C1=O)c1ccccc1 (stereo not given)	none
COc1ccccc1N(CC(=O)NC1CCCCC1)C(=O)CNC(=O)c1cccs1	none
CCn1cc(C(=O)Nc2ccc(F)c(F)c2)cn1	Shiga toxin inh 60.0, CHX counter 10.7
COc1ccc(S(=O)(=O)N2CCOCC2)cc1NC(=O)c1ccccc1-c1ccc(C(F)(F)F)cc1	Pf growth 48h inconclusive, Pf growth 96h inconclusive, NS1 inh inconclusive
COc1cccc(Nc2ncnc3sc(C)cc23)c1	Pf growth 48h inconclusive, Shiga toxin inh 75, CHX counter 41
Cc1cc(C)c(C(=O)C(C)OC(=O)C2=COCCO2)cc1C (stereo not given)	none
O=C(NNC(=O)c1ccccc1Br)c1ccccc1Cl	Pf growth 96h inconclusive, CHX counter 18.7 (no result: NS1 inh)
C/C(=N\NC(=O)c1cc(C)nc2ccccc12)c1ccccn1	Pf growth 48h 3.7µM, Pf growth 96h 3.3µM (no result: Shiga toxin inh, CHX counter, NS1 inh)
O=C(NN=C1CCCCCC1)c1ccc2c(c1)OCO2	CHX counter 38
Cc1ccccc1-c1nnc2s/c(=C\c3ccc(N(C)C)cc3)c(=O)n12	none
Nc1nc(-c2ccc3ccccc3c2)cs1	Pf growth 96h inconclusive, Shiga toxin inh 86, CHX counter 43 (no result: NS1 inh)
CC(C)[C@H](N)C(=O)OCC(CO)OCn1cnc2c(=O)[nH]c(N)nc21 (stereo not given in full)	none (no result: Shiga toxin inh, CHX counter, NS1 inh)
CCOc1cc(C2CC(=O)NC3=C2C(=O)C(C(=O)OC)C(C)C3)cc(Br)c1O (stereo not given)	Pf growth 48h 1.47µM
CNC(=O)c1c(NC(=O)c2cccc(N3C(=O)CCC3=O)c2)sc2c1CCC2	none
C=CCc1ccc(OCCOCCNCCCC)c(OC)c1	none
Cn1cc(Br)c(C(=O)NN2C(=O)C3C4C=CC(C5CC45)C3C2=O)n1 (stereo not given)	none
COC(=O)c1c(CSc2ccc(C)c(C)c2)noc1C(=O)NCc1ccc(OC)cc1	Pf growth 48h inconclusive
CCn1c(SCC(=O)Nc2ccc(OC)cc2)nc2nc3c(cc2c1=O)CCCC3	none
Cn1cccc1CC(=O)N/N=C\c1cccs1	Pf growth 96h inconclusive
COc1cccc(/C=N/NC(=O)CN2CC(c3ccccc3)CC2=O)c1O (stereo not given)	Pf growth 96h inconclusive, Shiga toxin inh 40.2, CHX counter 33.6
COc1ccc(NC(=O)N2CCN(c3cccc(C(F)(F)F)c3)CC2)cc1	none
